Sampled rows, rich in hits. Any-hit rate of the full collection: about 20%.
HCMV inh: blocks human cytomegalovirus replication; hit rate 4.5% among 410,000; activity change, negative = inhibition, % at 57.5 µM; AID 1259415; HFF cells, HCMV-luciferase reporter, 72 h; stronger effect = lower value; in the data active = activity change below about -60%; inconclusive = no clear call, values can overlap the other calls; inactive = above about -39%; also: % is scaled to controls: 0 for no effect and ±100 for the full control effect
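Steps: HFFs plated, 16 h 37C; compounds added; HCMV-luciferase added to MOI 1 PFU/cell; 72 h 37C; OneGlo reagent, 5 min room temperature; luminescence read, normalized to controls.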
Pf growth 48h: P. falciparum growth inhibition at 48 hours (one generation). P. falciparum luciferase growth in erythrocytes, 48 h. Potency, µM (series often up to 28.7 µM), for the others: at the top dose activity change, negative = inhibition, most hits filed as inhibitors. hit rate 5.9% among 310,000. AID 504832; also: potency is read from the fitted curve at half-maximal effect; % is scaled to controls: 0 for no effect and ±100 for the full control effect
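Here the parasites carry a stable luciferase gene and grow inside erythrocytes in Albumax-based RPMI medium with compound for one erythrocytic cycle. Activity is scored as loss of luminescent signal.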
CHX counter: affects cycloheximide protein synthesis inhibition readout, counter-screen; hit rate 12% among 300,000; cell reporter, cycloheximide protein synthesis inhibition counterscreen; max response, %; in the data active = max response mostly above about 13%, no sharp cut-off; inactive = mostly below about 14%; also: read at 38.3 µM for the half of the compounds with a filed dose; 0% is about no effect
Pf growth 96h: P. falciparum growth inhibition at 96 hour, primary screen for plastid delayed-death inhibitors | hit rate 6.9% among 320,000 | Potency, µM (highest dose often 28.7 µM), inactives show top-dose activity change, negative = inhibition, most hits filed as inhibitors | P. falciparum luciferase reporter growth, 96 h; also: potency is read from the fitted curve at half-maximal effect; % is scaled to controls: 0 for no effect and ±100 for the full control effect
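Delayed-death screen, second-generation endpoint: infected erythrocytes, 2% hematocrit, 0.05% parasitemia final; 96 hours at 37 C, 5% CO2; luciferase detection reagent; luminescence decrease equals reduced growth.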
Shiga toxin inh: Shiga toxin inhibition; inhibition, % at 38.7 µM; AID 2315; hit rate 9.2% among 290,000; Vero cells, Shiga toxin protein synthesis inhibition reporter; in the data active = inhibition mostly above about 28%, no sharp cut-off; inactive = mostly below about 43%; also: 0% is about no effect
The depositor's hits bear a star; i = inactive; ? = inconclusive; / = no result given; [ ] = remark or other dose. Unless noted, calls follow the shape of the dose curve; as a rule, active = well fitted inhibition curve with a large enough effect; inconclusive = small, poorly fitted or top-dose-only effect, or another doubt; inactive = no such curve, though single readings can be large or run the other way.

SMILES | HCMV inh | Pf growth 48h | CHX counter | Pf growth 96h | Shiga toxin inh
O=C(Nc1ccc(N2CCOCC2)c(F)c1)c1cccs1 | 120 | 71% | 44* | 130% | 53*
Cc1ccc(S(=O)(=O)N2CCc3cc(C(=O)Nc4ccc(C)c(C)c4)ccc32)cc1 | -9 | / | / | / | /
COC(=O)c1ccc(CSc2nnc(NC(=O)C3CC(=O)N(Cc4ccc(C)cc4)C3)s2)cc1 (stereo not drawn) | 33 | -3% | -1 | -15% | -6
COc1cccc(C=Cc2nccc3ccccc23)c1OC | 36 | / | / | / | /
CCOc1cccc(/C=C/c2ccc3cccc(O)c3n2)c1O | -100* | -3%[0.00184 µM] | 27* | 8.3µM* | 139*
O=C(Nc1ccc(Cl)cn1)c1ccccc1SCc1ccccc1 | 20 | -18% | 6 | 0% | 21
Nc1ccn([C@@H]2O[C@H](CNCc3ccc(-c4cc(C(F)(F)F)ccc4Cl)o3)[C@@H](O)[C@H]2O)c(=O)n1 | 6 | / | / | / | /
Clc1ccc(-n2cc(COCc3ccccc3)nn2)cc1 | 54 | i | 24 | 312% | 57*
O=C(CN1CCOCC1)N/N=C/C(Br)=C\c1ccccc1 | -39 | 30% | 12 | 48% | 17
Cc1c(C(=O)Nc2cccc(C(F)(F)F)c2)sc2nc3n(c(=O)c12)CCCC3 | -16 | / | / | / | /
Cc1ccc(-c2nc(S(=O)(=O)c3ccc(C)cc3)c(SCC(=O)c3ccccc3)o2)cc1 | 1 | / | / | / | /
c1ccc2c(c1)nc(NCC1CCCO1)c1nnnn12 (stereo not drawn) | -17 | 11% | 21* | -11% | 58*
O=S(=O)(Oc1ccccc1N1CCCCC1)c1ccccc1 | -61* | -4% | 7 | -5% | 9
COc1ccc(CCNC(=O)CCCn2c(=O)c3cccn3c3ccc(F)cc32)cc1OC | -13 | / | / | / | /
O=C(O)CCn1ccc2cc(S(=O)(=O)N3CCCCCC3)ccc21 | 0 | 6% | 5 | 6% | -13
CCCCNC(=O)c1ccc2nc(CC)c(N(C)Cc3ccc(OC)cc3)n2c1 | -24 | / | / | / | /
COc1ccc(S(=O)(=O)NCc2ccc(F)cc2)cc1OC | -35 | 15% | 0 | 0% | -13
COc1cc(O)c(C(=O)c2ccccc2)cc1S(=O)(=O)O | 1 | ? | 3 | ? | 10
O=C(NC(=S)Nc1ccc(NC(=O)c2ccco2)cc1)c1ccccc1 | ? | 1% | 0 | 69% | -7
COc1ccc(C2SCC(=O)N2c2ccc(F)cc2)cc1 (stereo not drawn) | 29 | 13% | -2 | 2.6µM* | -7
Cc1cccc(C)c1-n1ncc(C(=O)NCCN2CCN(C)CC2)c1C1CCN(C(=O)OC(C)(C)C)CC1 | -3 | / | / | / | /
Cc1cccc(-c2noc(CSc3ccccc3)n2)c1 | 116 | 128% | 44* | 54% | 67*
CCCOc1ccc(C2=NNC(=O)CC2)cc1 | 7 | 11% | 15* | 66% | 12
COc1ccc(N=c2scc(-c3ccc(S(=O)(=O)N4CCOCC4)cc3)n2CCCO)cc1 | / | 12µM* | 2 | -16% | -3
CCN(Cc1cc2cc(OC)ccc2[nH]c1=O)C(=O)Cc1ccc(OC)cc1 | 12 | ? | 6 | -12% | -13
SMILES | HCMV inh | Pf growth 48h | CHX counter | Pf growth 96h | Shiga toxin inh
CCOC(=O)c1ccccc1NC(=O)CSc1cn(CC(=O)N2CCCCC2)c2ccccc12 | 1 | / | / | / | /
O=C1CC2(CCCC2)C(=O)N1CN1CCN(S(=O)(=O)c2cc(F)ccc2F)CC1 | 2 | / | / | / | /
CCCc1cc(=O)oc2cc(C)cc(OCC(=O)NCc3ccncc3)c12 | -27 | 9.3µM* | -3 | 8.3µM* | -12
CN(C(=O)CSc1nnc(CN2CCCC2)n1Cc1ccccc1)c1ccccc1 | 12 | 12µM* | / | ? | /
CC(=O)OC(C(=O)NC1CCCCC1)c1ccc(C#N)cc1 (stereo not drawn) | 23 | 17% | 2 | ? | 2
CC1CCN(S(=O)(=O)c2ccc3c(c2)N(CC(=O)NCCCN2CCCC(C)C2)C(=O)CO3)CC1 (stereo not drawn) | -34 | -15% | -7 | 12µM* | -4
CCOc1ccc(N/C=C/C(=O)c2ccc(OC)c(OC)c2)cc1 | 127 | 59% | 41* | 54% | 82*
COC(=O)C1=C(c2ccc(OCc3ccccc3)cc2)C[C@@H]2CC[C@H]1N2C(=O)NCc1cccc(C(F)(F)F)c1 | -32 | 4.1µM* | / | 1.9µM* | /
C[C@@H]1CN([C@H](C)CO)C(=O)CCCn2nncc2CO[C@H]1CN(C)C(=O)c1ccncc1 | 7 | / | / | / | /
Cc1ccc2nc(SCC(=O)c3c[nH]c4ccccc34)[nH]c2c1 | 82 | 2.9µM* | 18 | ? | 71*
CCOC(=O)N1CCC(NC(=O)c2ccc3c(c2)sc2nc(-c4cccc(OC)c4)cn23)CC1 | / | 7.4µM* | 7 | 10% | 35
CCCc1ncc(C(=O)c2ccc(OC)cc2)n1C | -12 | 44% | 17 | -4% | 42*
COc1ccc(CNC(=O)c2c(O)c3cc(OC)c(OC)cc3[nH]c2=O)cc1OC | -9 | -2% | -2 | ? | -4
Cc1cc(C)cc(-n2c(SCC(N)=O)nc3c([nH]c4ccccc43)c2=O)c1 | -71* | / | / | / | /
COC(=O)CCC(=O)OC1(C)C(=O)C=C2C=C(C3CC3)N(CCCCO)C=C2C1=O (stereo not drawn) | -7 | ? | -4 | 7.4µM* | 20
CCC(C(=O)Nc1ccncc1)c1ccccc1 (stereo not drawn) | -36 | 4.7µM* | -2 | 26% | -6
Nc1nc(NC(=O)c2ccc(Cl)cc2)nn1-c1ccccc1 | -17 | 42% | 17* | 253% | 33
Cc1ccc(NC(=O)CSc2nnc(-c3cccs3)o2)cc1S(=O)(=O)N(C)C | / | 59% | 27* | 14% | 117*
O=C(Nc1ccc2c(c1)OCO2)Nc1ccccn1 | 30 | i | 55* | 0% | 99*
Cc1nc2cc3ccccc3cc2c(=O)[nH]1 | 38 | / | 31* | 37% | 46*
CCC(C)NC(=O)c1c(N)n(CCCOC)c2nc3ccccc3nc12 (stereo not drawn) | -30 | ? | -2 | 2.3µM* | -46
CCc1ccc(NC(=O)c2sc3nc4n(c(=O)c3c2C)CCC4)cc1 | -29 | -1% | 29* | ? | 36*
CN(C)c1ccccc1C(=O)N1CCCC(Nc2ccc(F)cc2)C1 (stereo not drawn) | ? | -9% | -1 | 13µM* | -13
O=C(Nc1ccnn1C1CCN(Cc2ccc(CO)o2)CC1)c1ccccc1 | 10 | -4% | 2 | ? | -4
COc1nnc(-c2ccc(N3CCOCC3)c(NC(=O)C3CCCCC3)c2)c2ccccc12 | ? | ? | 1 | ? | 8
Cc1cccc(C)c1NCC(=O)N1CCN(Cc2ccccc2)CC1 | -35 | -13% | -5 | -12% | -10

Compound activity from PubChem.
